Where “and” joins values, the source holds several entries; their conditions need not be identical. Equal entries are not always repeated. Results filed as inconclusive are left out. Calls of active or inactive are those of the source. Unless noted, calls follow the shape of the dose curve; as a rule, active = well fitted curve in the direction sought with a large enough effect in the repeat runs; inconclusive = weak or mixed curves; inactive = no such curve, though single readings can be large; an effect the other way counts as inactive or inconclusive.
Assays:
[1] = qHTS assay for small molecule agonists of the p53 signaling pathway (AID 651631; calls by dose curve; also: nearly all actives have a fitted effect of over 15% in size)
Procedure, shortened: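 HCT-116 cells carrying a stable p53 response element–beta-lactamase reporter were plated, rested 5 h at 37 °C, then exposed to compound in DMSO for 16 h at 37 °C; reporter activity was read as FRET substrate fluorescence after 2 h at room temperature.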

[2] = qHTS assay for small molecules that induce genotoxicity in human embryonic kidney cells expressing luciferase-tagged ATAD5 (AID 651632); also: nearly all actives have a fitted effect of over 15% in size
Procedure, shortened: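 Increased luciferase signal from ATAD5-tagged reporter cells indicates DNA-damage-driven ATAD5 induction. HEK293T cells are treated for 16 hr at 37C before detection with Amplite.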

[3] = qHTS assay for small molecule agonists of the p53 signaling pathway - cell viability (AID 651633; calls by dose curve; also: nearly all actives have a fitted effect of over 30% in size)
Procedure, shortened: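 Viability counter-read: CellTiter-Glo luminescence (30 min, room temperature) in the same p53RE-bla plates. These plates had been exposed to compounds for 16 h at 37 C.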

[4] = qHTS assay for small molecules that induce genotoxicity in human embryonic kidney cells expressing luciferase-tagged ATAD5 - cell viability (AID 651634; calls by dose curve; also: nearly all actives have a fitted effect of over 25% in size)
Procedure, shortened: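 Cytotoxicity counterscreen in HEK293T cells bearing an ATAD5-luciferase reporter: live-cell protease activity measured by CellTiter-Fluor fluorescence after 15.5 hr compound exposure.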

[5] = qHTS assay for small molecule disruptors of the mitochondrial membrane potential (AID 720635); also: potency is read from the fitted curve at half-maximal effect
Procedure, shortened: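 Mitochondrial membrane potential tracked with Mito-MPS dye, red aggregates (ex 540/em 590 nm) against green monomers (ex 490/em 535 nm). Compound treatment 1 hr at 37C, dye 30 min in HepG2.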

[6] = qHTS assay to test for compound auto fluorescence at 590 nm (red) in HepG2 cells (AID 720674)
Procedure, shortened: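 1 hr compound incubation on HepG2 cells, 37 C, 5% CO2; plate read ex 540 nm / em 590 nm; intensities reported as Rose Bengal sodium equivalents.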

[7] = qHTS assay to test for compound auto fluorescence at 535 nm (green) in HepG2 cells (AID 720675)
[8] = qHTS assay to test for compound auto fluorescence at 460 nm (blue) in HEK293 cells (AID 720678)
Procedure, shortened: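 Auto fluorescence in the blue band was quantified as triamterene equivalency. HEK293 cells were seeded at 2,000/well, dosed after a 4-5 hr attachment, and kept overnight at 37C before the 405/460 nm reading.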

[9] = qHTS assay to test for compound auto fluorescence at 590 nm (red) in HEK293 cells (AID 720679)
Procedure, shortened: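 Autofluorescence equivalency to Rose Bengal sodium, 540/590nm, in HEK293 cells exposed overnight to 23 nL compound per well.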

[10] = qHTS assay to test for compound auto fluorescence at 535 nm (green) in HEK293 cells (AID 720680)
[11] = qHTS assay to test for compound auto fluorescence at 460 nm (blue) in HEK293 cell free culture (AID 720681)
Procedure, shortened: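 Blue fluorescence (Ex 405/Em 460 nm, triamterene-equivalent) was read immediately after pin transfer of compound or DMSO into medium (DMEM, 10% FBS) without cells.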

[12] = qHTS assay to test for compound auto fluorescence at 535 nm (green) in HEK293 cell free culture (AID 720682)
Procedure, shortened: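 Read-out: 485/535 nm fluorescence intensity, calibrated against fluorescein. Medium only (DMEM + 10% FBS, no cells); test compound or DMSO vehicle added by pintool before plate reading.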

[13] = qHTS assay to test for compound auto fluorescence at 590 nm (red) in HEK293 cell free culture (AID 720683)
Procedure, shortened: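 Red-channel autofluorescence of compounds in culture medium (DMEM, 10% FBS), no cells, measured at 540/590 nm. Rose Bengal sodium is the reference fluorophore for equivalence.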

[14] = qHTS assay to test for compound auto fluorescence at 590 nm (red) in HepG2 cell free culture (AID 720684)
Procedure, shortened: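 Steps: dispense MEM/10% FBS medium, no cells; pin compound or DMSO vehicle; read red channel, Ex/Em 540/590 nm. Output given as Rose Bengal sodium equivalents.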

[15] = qHTS assay to test for compound auto fluorescence at 460 nm (blue) in HepG2 cell free culture (AID 720685)
Procedure, shortened: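 Compound (23 nL) or DMSO pinned into cell-free MEM with 10% FBS; blue fluorescence read at 405/460 nm excitation/emission, expressed as auto-fluorescence equivalency to triamterene.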

[16] = qHTS assay to test for compound auto fluorescence at 535 nm (green) in HepG2 cell free culture (AID 720686)
[17] = qHTS assay to test for compound auto fluorescence at 460 nm (blue) in HepG2 cells (AID 720687)
Procedure, shortened: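 Blue-channel autofluorescence (Ex/Em 405/460 nm, triamterene-equivalent) was measured after 1 hr compound exposure at 37 C, 5% CO2. Cells were HepG2, plated overnight at 37 C in MEM plus 10% FBS.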

[18] = molecular target: Glucocorticoid receptor (Homo sapiens) (UniProt P04150); experiment: qHTS assay to identify small molecule agonists of the glucocorticoid receptor (GR) signaling pathway (AID 720691; active = well fitted activation curve with a large enough effect in the signal ratio in the repeat runs, not every such curve was filed as active; the % refers to the signal ratio); settings: GR-bla HeLa, beta-lactamase reporter ratio, 18 h; activation: at 62.4 µM (top of the series)
Procedure, shortened: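 Agonist mode in a HeLa line carrying a GRE-controlled beta-lactamase reporter. Compounds act for 18 h at 37 C before a 2 h room-temperature FRET substrate step and fluorescence reading.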

[19] = molecular target: Glucocorticoid receptor (Homo sapiens) (UniProt P04150); experiment: qHTS assay to identify small molecule antagonists of the glucocorticoid receptor (GR) signaling pathway (AID 720692; active = well fitted inhibition curve with a large enough effect in the signal ratio in the repeat runs, not every such curve was filed as active; the % refers to the signal ratio)
Procedure, shortened: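 Cells plated, rested 4 h at 37 C/5% CO2; compounds in DMSO pin-transferred; dexamethasone added to 5 nM final; 18 h at 37 C; B/G FRET substrate added, 2 h room temperature; fluorescence measured.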

[20] = qHTS assay for small molecule disruptors of the mitochondrial membrane potential - cell viability (AID 720634; calls by dose curve;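 also: human HepG2 liver cancer cells; nearly all actives have a fitted effect of over 20% in size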)
Procedure, shortened: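 After overnight attachment at 37 C, HepG2 cells received compound or DMSO vehicle for 1 hr. Viability is then taken from ATP-driven luminescence following a 30 min room-temperature CellTiter-Glo step.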
% is scaled to controls: 0 for no effect and ±100 for the full control effect.

Sequence of Glucocorticoid receptor (Homo sapiens) (P04150 whole entry, looked up): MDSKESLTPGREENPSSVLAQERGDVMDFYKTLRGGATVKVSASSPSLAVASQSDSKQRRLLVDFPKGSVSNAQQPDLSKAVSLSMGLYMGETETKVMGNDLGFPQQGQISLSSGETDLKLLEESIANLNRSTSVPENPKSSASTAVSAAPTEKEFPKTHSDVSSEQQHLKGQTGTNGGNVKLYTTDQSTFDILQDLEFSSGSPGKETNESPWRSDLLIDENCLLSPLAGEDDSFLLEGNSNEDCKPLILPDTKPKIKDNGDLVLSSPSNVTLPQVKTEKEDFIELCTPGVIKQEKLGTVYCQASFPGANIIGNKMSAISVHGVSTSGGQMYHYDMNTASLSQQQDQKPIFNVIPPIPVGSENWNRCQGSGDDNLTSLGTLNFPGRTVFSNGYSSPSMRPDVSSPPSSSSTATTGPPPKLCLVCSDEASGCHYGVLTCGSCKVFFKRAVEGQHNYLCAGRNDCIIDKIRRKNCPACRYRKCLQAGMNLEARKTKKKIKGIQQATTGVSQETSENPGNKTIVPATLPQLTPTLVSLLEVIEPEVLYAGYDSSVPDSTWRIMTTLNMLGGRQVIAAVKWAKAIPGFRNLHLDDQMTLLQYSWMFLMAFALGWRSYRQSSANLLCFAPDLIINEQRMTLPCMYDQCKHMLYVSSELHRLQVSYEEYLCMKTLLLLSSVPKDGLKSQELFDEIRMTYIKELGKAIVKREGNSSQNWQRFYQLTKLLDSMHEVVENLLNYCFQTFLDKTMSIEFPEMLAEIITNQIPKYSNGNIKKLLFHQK

Clc1ccc(C2(Cn3cncn3)OCCO2)c(Cl)c1
inactive: Potency [1] | Potency [2] | Potency [3] | Potency [4] | Potency [5] | outcome [6] | Potency [7] | Potency [8] | outcome [9] | outcome [10] | Potency [11] | outcome [12] | outcome [13] | outcome [14] | Potency [15] | Potency [16] | Potency [17] | Potency [18] | Potency [19]

O=[N+]([O-])c1ccc(Cl)c(Cl)c1Cl
inactive: Potency [1] | Potency [2] | Potency [3] | Potency [4] | Potency [20] | Potency [7] | outcome [9] | outcome [10] | Potency [11] | outcome [12] | outcome [13] | outcome [14] | Potency [15] | Potency [16] | Potency [17]

Nc1cc(Cl)ccc1Cl
inactive: Potency [1] | Potency [2] | Potency [3] | Potency [4] | Potency [20] | outcome [6] | Potency [7] | Potency [8] | outcome [9] | outcome [10] | Potency [11] | outcome [12] | outcome [13] | outcome [14] | Potency [15] | Potency [16] | Potency [17] | Potency [18] | Potency [19]

CC(C)=CCN1CC[C@@]2(C)c3cc(O)ccc3C[C@@H]1[C@@H]2C
inactive: Potency [1] | Potency [2] | Potency [3] | Potency [4] | Potency [20] | Potency [5] | Potency [7] | Potency [8] | outcome [9] | outcome [10] | Potency [11] | outcome [12] | outcome [13] | outcome [14] | Potency [15] | Potency [16] | Potency [17]

COc1nc(C)nc(NC(=O)NS(=O)(=O)c2ccccc2Cl)n1
inactive: Potency [1] | Potency [2] | Potency [3] | Potency [4] | Potency [5] | outcome [6] | Potency [7] | Potency [8] | outcome [9] | outcome [10] | Potency [11] | outcome [12] | outcome [13] | outcome [14] | Potency [15] | Potency [16] | Potency [17] | Potency [18] | Potency [19]

C=Cc1cccc(CCl)c1
inactive: Potency [1] | Potency [2] | Potency [3] | Potency [4] | Potency [5] | Potency [7] | Potency [8] | outcome [9] | outcome [10] | Potency [11] | outcome [12] | outcome [13] | outcome [14] | Potency [15] | Potency [16] | Potency [17] | Potency [18] | Potency [19]

CC(=O)C(Cl)C(=O)N(C)C (configuration not stated)
inactive: Potency [1] | Potency [2] | Potency [3] | Potency [4] | Potency [20] | outcome [6] | Potency [7] | outcome [9] | outcome [10] | Potency [11] | outcome [12] | outcome [13] | outcome [14] | Potency [15] | Potency [16] | Potency [17]

CC(C)c1c(CN(C)C(C)Cc2ccccc2)n(C)n(-c2ccccc2)c1=O (configuration not stated)
inactive: Potency [1] | Potency [2] | Potency [3] | Potency [4] | Potency [20] | Potency [5] | fluorescence, relative to Rose Bengal [6] 0.213% [at 18.6 µM] | fluorescence, % of fluorescein control [7] -0.0089% [at 18.6 µM] | fluorescence, % of triamterene [8] -0.225% [at 18.6 µM] | fluorescence, % of fluorescent control [9] -0.993% [at 18.6 µM] | fluorescence, % of fluorescein [10] -0.0005% [at 18.6 µM] | fluorescence, % of fluorescent control [11] 0.024% [at 18.6 µM] | activity change [12] -0.0364% [at 18.6 µM] | fluorescence, % of fluorescent control [13] 0.362% [at 18.6 µM] | fluorescence, % of Rose Bengal [14] -0.353% [at 18.6 µM] | fluorescence, % of fluorescent control [15] -0.0993% [at 18.6 µM] | fluorescence, % of fluorescein control [16] -0.009% [at 18.6 µM] | fluorescence, % of fluorescent control [17] 0.105% [at 18.6 µM] | Potency [18] | Potency [19]

CCCCON=O
inactive: Potency [1] | Potency [2] | Potency [3] | Potency [4] | Potency [20] | outcome [6] | Potency [7] | outcome [9] | outcome [10] | Potency [11] | outcome [13] | outcome [14] | Potency [15] | Potency [16] | Potency [17] | Potency [18] | Potency [19]

CC(C)NCC(O)c1ccccc1Cl (configuration not stated)
inactive: Potency [1] | Potency [3] | Potency [20] | Potency [5] | outcome [6] | Potency [7] | Potency [8] | outcome [10] | Potency [11] | outcome [13] | outcome [14] | Potency [15] | Potency [16] | Potency [17]

CN=C=O
inactive: Potency [1] | Potency [3] | Potency [4] | Potency [20] | outcome [6] | Potency [7] | Potency [8] | outcome [9] | outcome [10] | Potency [11] | outcome [12] | outcome [13] | outcome [14] | Potency [15] | Potency [16] | Potency [17]

Clc1c(Cl)c(Cl)c(Cl)c(Cl)c1Cl
inactive: activation [1] -4.73% [at 8.3 µM] | activation [2] 3.25% [at 8.08 µM] | activity change, negative = cytotoxicity [3] -24.8% [at 8.08 µM] | activity change, negative = cytotoxicity [20] 3.14% [at 8.08 µM] | fluorescence, relative to Rose Bengal [6] -0.0012% [at 3.72 µM] | fluorescence, % of fluorescein control [7] -0.0433% [at 3.72 µM] | fluorescence, % of triamterene [8] -0.0308% [at 3.72 µM] | fluorescence, % of fluorescent control [9] -0.0042% [at 3.72 µM] | fluorescence, % of fluorescein [10] 0.081% [at 3.72 µM] | fluorescence, % of fluorescent control [11] -0.026% [at 3.72 µM] | fluorescence, % of fluorescent control [13] 0.029% [at 3.72 µM] | fluorescence, % of Rose Bengal [14] -0.0219% [at 3.72 µM] | fluorescence, % of fluorescent control [15] 0.0528% [at 3.72 µM] | fluorescence, % of fluorescein control [16] -0.0548% [at 3.72 µM] | fluorescence, % of fluorescent control [17] -0.0163% [at 3.72 µM] | activation [18] -0.383% [at 6.9 µM] | activity change, negative = inhibition [19] -10.3% [at 7.04 µM]

ClC1=C(Cl)[C@]2(Cl)[C@@H]3[C@H]4C[C@H]([C@@H]5O[C@H]45)[C@@H]3[C@@]1(Cl)C2(Cl)Cl
inactive: Potency [1] | Potency [3] | Potency [4] | outcome [6] | Potency [7] | Potency [8] | outcome [10] | Potency [11] | outcome [12] | outcome [13] | outcome [14] | Potency [15] | Potency [16] | Potency [17] | Potency [18] | Potency [19]
active: Potency [5] 16.8 µM and 19.3 µM

Cc1cccc(Cc2cnc[nH]2)c1C
inactive: Potency [1] | Potency [2] | Potency [3] | Potency [20] | Potency [5] | outcome [6] | Potency [7] | Potency [8] | outcome [10] | Potency [11] | outcome [12] | outcome [13] | outcome [14] | Potency [15] | Potency [16] | Potency [17] | Potency [18] | Potency [19]

From PubChem BioAssay (Tox21)
